An excerpt weighted towards active compounds, which were near 3.7% of everything screened.
HTT-AS act: HTT-AS promoter activation. HEK293 HTT-AS promoter firefly luciferase reporter, 24 h; response scale: percent change from vehicle, -100% = no light. Potency, µM (doses to about 57.5 µM), inactives show at the highest dose activity change, positive = activation, actives largely listed as activators. 0.24% of 48,000 active. AID 1508624; further: potency means the concentration at half of the fitted maximal effect; nearly all actives have a fitted effect of over 55% in size
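HEK293 Fluc reporter, 2,500 cells/well, 24 h pre-culture; cpds up to 57.5 uM final, 24 h 37 degrees C; Dual-Glo, 10 min RT; normalized vehicle = 0%, zero RLU = -100%.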
HTT prom inh: HTT promoter inhibition. AID 1508623. Potency, µM (highest dose often 57.5 µM), for inactives: top-dose activity change, negative = inhibition, hits mostly inhibitors. HEK293 HTT promoter firefly luciferase reporter, 24 h. 0.93% of 48,000 active; further: potency means the concentration at half of the fitted maximal effect; nearly all actives have a fitted effect of over 50% in size
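HEK293 Fluc reporter, 2,500 cells/well, 24 h pre-culture; cpds up to 57.5 uM final, 24 h 37 degrees C; Dual-Glo, 10 min RT; normalized vehicle = 0%, zero RLU = -100%.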
GPR32 ag: agonists of human resolvin D1 receptor DRV1 (GPR32) | O75388 | activation, % at 76.9 µM | CHO-K1 GPR32 beta-arrestin PathHunter luminescence, 90 min; zero percent set by DMSO-only wells | AID 1346428 | 2.5% of 48,000 active;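 active means activation of at least 60% and not above a set upper limit, about 1 call in 100 departs from these limits; inconclusive means activation of 40% to 60%, or above that upper limit; inactive means activation under 40%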; further: 0% is about no effect
Target sequence (O75388 whole entry, looked up): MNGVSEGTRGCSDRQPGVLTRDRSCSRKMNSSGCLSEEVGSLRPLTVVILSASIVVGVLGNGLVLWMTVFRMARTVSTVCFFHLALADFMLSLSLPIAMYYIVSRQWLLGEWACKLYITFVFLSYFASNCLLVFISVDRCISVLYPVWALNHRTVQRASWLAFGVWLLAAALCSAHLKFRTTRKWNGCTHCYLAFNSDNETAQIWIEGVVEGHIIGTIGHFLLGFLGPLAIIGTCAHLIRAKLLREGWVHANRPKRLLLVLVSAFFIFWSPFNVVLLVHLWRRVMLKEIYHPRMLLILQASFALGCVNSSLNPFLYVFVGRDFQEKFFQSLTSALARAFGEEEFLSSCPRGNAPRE
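Beta-arrestin recruitment read-out: luminescence from complemented beta-Gal in CHO-K1 GPR32 PathHunter cells, measured 1 h after detection reagent at ambient temperature following 90 min compound exposure at 37 °C; DMSO served as basal (EC0) control.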
* = called active by the depositor; ? = inconclusive; / = no result given; [ ] = dose if it differs, or a comment. Unless noted, the call rests on the fitted dose curve; in most records, active means well fitted curve in the direction sought with a large enough effect; inconclusive means small, poorly fitted or top-dose-only effect, or another doubt; inactive means no such curve, though single readings can be large; an effect the other way counts as inactive or inconclusive.

SMILES	HTT-AS act	HTT prom inh	GPR32 ag
COc1ccc(C(=O)Nc2nnc(C)s2)cc1	?	69%	-9
Clc1ccc2ncc(-c3cccc(NC4CNC4)n3)n2c1	-6%	-25%	/
COc1ccc2c(C)c(CCC(=O)NCCc3ccc(Cl)cc3)c(=O)oc2c1	/	/	108*
CCCN1CCCc2cc(CN(CCCN3CCOCC3)C(=O)Nc3ccc(CC)cc3)ccc21	-33%	-16%	61*
Cc1ccc(C)c(-n2nnc(C(=O)Nc3ccc(Br)cc3)c2C)c1	5%	?	26
O=S(=O)(Nc1ccc(Cl)cc1)c1ccc(NS(=O)(=O)c2ccc3c(c2)OCCO3)cc1	-21%	?	24
Cc1ccc(OCC(=O)Nc2ccc(S(=O)(=O)Nc3cc(C)on3)cc2)c(Br)c1	-18%	-26%[11.5 µM]	?
CC(=O)N[C@H]1[C@@H]([C@H](O)[C@H](O)CO)OC(C(=O)O)=C[C@@H]1N=C(N)N	-9%	6%	/
CNC(=O)C1CCC(Cn2c(=O)c3sccc3n(CC(=O)NCc3ccccc3)c2=O)CC1 (stereo unspecified)	-16%	-6%	-2
Nc1nc(F)nc2c1ncn2[C@@H]1O[C@H](COP(=O)(O)O)[C@@H](O)[C@H]1O	6%	27%	/
O=c1c(N2CCN(c3cccc(Cl)c3)CC2)csc2ccccc12	-10%	-24%	-63
O=C(O)[C@H](O)[C@@H](O)[C@H](O[C@@H]1O[C@H](CO)[C@H](O)[C@H](O)[C@H]1O)[C@H](O)CO	-1%	3%	-3
Cc1cc2oc(C(=O)Nc3ccc(S(=O)(=O)Nc4ncccn4)cc3)cc(=O)c2cc1C	8%	-9%	10
COc1ccc(-c2nc3ccc(NS(=O)(=O)c4ccc(Cl)cc4)cc3o2)cc1	-13%	-20%	79*
CCCCC1CCC(C(=O)N2CC(=O)Nc3ccc(C)cc3C2c2ccc(F)cc2)CC1 (stereo unspecified)	-25%	?	-27
CC(=O)Nc1ccc(-c2nnc(SCC(=O)c3ccc([N+](=O)[O-])cc3)o2)cc1	6%	-15%	64*
O=C(CCN1CCN(C(=O)OCc2cc(Cl)cc(Cl)c2)CC1)c1ccc2[nH]c(=O)oc2c1	?	3%	/
CC(=Cc1ccccc1)C=C1SC(=S)N(CC(=O)O)C1=O	19%	11%	/
COc1cc(C2c3c(-c4ccc(C)cc4)n[nH]c3C(=O)N2c2ccc(F)cc2)ccc1O (stereo unspecified)	-55%	?	104*
O=C(CSc1nc2c([nH]c3ccccc32)c(=O)n1-c1cccc(Cl)c1)c1ccccc1	-15%	-18%	15
CCN(Cc1ccccc1)S(=O)(=O)c1cc(C(=O)Nc2cc(Cl)cc(Cl)c2)ccc1F	-45%	25µM*	-7
COc1ccc(CNc2oc(-c3ccc(COc4ccc(Cl)cc4)o3)nc2C#N)cc1	-60%	22µM*	-20
NC(=NCCCCCCN=C(N)N=C(N)Nc1ccc(Cl)cc1)N=C(N)Nc1ccc(Cl)cc1	-8%	32%	/
COC(=O)c1cc(Cl)ccc1OC	-4%	-2%	-10
CCn1ccc2cc(S(=O)(=O)N3CCCN(C(=O)NCC(=O)OC)CC3)ccc21	4%	-21%	9
SMILES	HTT-AS act	HTT prom inh	GPR32 ag
Cc1ccc(-c2nc3nc(C)cc(Nc4ccccc4O)n3n2)cc1	10%	-7%	72*
Cc1cn([C@H]2C[C@H](F)[C@@H](CO)O2)c(=O)[nH]c1=O	-12%	-4%	-21
CCS(=O)(=O)c1ncc(Cl)c(C(=O)N(Cc2ccccc2)c2ccc(OC)cc2)n1	-94%	16µM*	-11
Cc1cccc(C(=O)Nc2ccccc2-c2nc(-c3ccccc3)no2)c1	-2%	10%	-4
Fc1ccc(N2CCN(c3ncnc4c3nc3n4CCCCC3)CC2)cc1	-44%	2.8µM*	22
CC(C)c1cc(-c2n[nH]c(=O)n2-c2ccc3c(ccn3C)c2)c(O)cc1O	-59%	?	/
Cc1ccc(NC(=O)Cn2cc(C(=O)C3CCCCC3)c3ccccc32)cc1	-26%	?	-13
CC(=O)N1CCN(c2ccc(OCc3nn(C)c(C)c3-c3cccc4c(CCCOc5cc(C)c(Cl)c(C)c5)c(C(=O)O)n(Cc5cccnc5)c34)cc2)CC1	-22%	0%	/
O=C(O)CCNc1cc(N2CCc3ccccc3CC2)nc(-c2ccccn2)n1	-10%	0%	/
Cc1ccc(CSCCNC(=O)C2CCN(S(=O)(=O)Cc3ccccc3)CC2)cc1	/	/	14
O=C(COCCOCCOCC(=O)Nc1c(I)cc(I)c(C(=O)O)c1I)Nc1c(I)cc(I)c(C(=O)O)c1I	-2%	-2%	-44
Nc1ncn([C@@H]2O[C@H](CO)[C@@H](O)[C@@H]2O)c(=O)n1	-28%	?	/
CCCn1c(=O)c2[nH]c(-c3cnn(Cc4cccc(C(F)(F)F)c4)c3)nc2n(CC)c1=O	0%	4%	/
COc1ccc(C(=O)NCCn2cc(SCc3cccc(F)c3)c3ccccc32)cc1OC	-58%	25µM*	36
CC(=O)Nc1cc(C(=O)Nc2ccc3c(c2)N(C)C(=O)c2ccccc2S3)ccc1C	-20%	-7%	-8
Cc1ccc2oc(-c3ccc(Cl)cc3)c(O)c(=O)c2c1	2.5µM*	89%	19
CCN(CC)S(=O)(=O)c1nnc(NC(=O)c2ccc(C)cc2)s1	10%	5%	32
COc1ccc(NC(=O)CCNS(=O)(=O)c2ccc3c(c2)CCN3C(=O)C2CC2)cc1Cl	-39%	?	4
Cc1nc2nncn2c(NCc2ccc(Cl)cc2)c1C	-49%	?	76*
COc1ccc(C2=C(C)C(=O)N(Cc3ccc(C(=O)Nc4cccc(F)c4)cc3)S2(=O)=O)cc1	-41%	?	-3
O=C(OCC#CCSc1nnc(-c2cccc3ccccc23)o1)c1cc2ccccc2s1	?	24%	/
CCOc1ccc(CC(=O)NCCc2csc(-c3ccc(C)cc3)n2)cc1	-30%	?	-8
Fc1ccc(NCc2cccn2-c2nnc(N3CCOCC3)s2)cc1	4%	-4%	67*
CCn1c(=O)cc(OCC(=O)N2CCN(c3ccc(C(C)=O)cc3)CC2)c2ccccc21	1%	-2%	14
COc1cc(C(=O)NC(c2ccccc2Cl)c2cc(Cl)c3cccnc3c2O)cc(OC)c1OC (stereo unspecified)	-59%	?	-63
CCOC(=O)c1ccc(NC(=O)c2c(NCc3cccs3)sc3c2CCCCC3)cc1	-10%	-28%	-4
O=C(NC1CCCCC1)c1c[nH]c2ccc(S(=O)(=O)Nc3ccccc3F)cc2c1=O	-24%	-15%	101*
CCn1c(=O)cc(OCC(=O)N2CCN(c3ccc(OC)cc3)CC2)c2ccccc21	-17%	-15%	81*
CC(=O)Nc1ccc2nc(SCCOc3ccccc3)sc2c1	16%	14%	118*
O=C(Cn1c(SCC(=O)Nc2ccc(F)cc2)nc2ccccc21)NCc1ccccc1Cl	-11%	-32%	70*

Bioassay records as filed in PubChem.
